# Experimental data: PubChem BioAssay (NCATS)
# Results filed as inconclusive are left out. Where a call stands in place of a potency, no number is given. Values without a mark were called inactive. Activity calls are given as the source filed them. The call rests on the fitted dose curve; in most records, active means well fitted inhibition curve with a large enough effect; inconclusive means small, poorly fitted or top-dose-only effect; inactive means no such curve, though single readings can be large or run the other way.
# Key:
# [1] = system: Zika virus NS2B-NS3 protease (unlinked complex); experiment: Primary screen GU Rhodamine qHTS for Zika virus inhibitors: Unlinked NS2B-NS3 protease assay (AID 1347159); further: nearly all actives have a fitted effect of over 60% in size
# Summary of the method: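 Percent inhibition came from the 15-min rise in Rhodamine110 fluorescence (1.5 microM substrate, ~15% conversion), normalized to no-inhibitor and no-enzyme wells and Hill-fitted. Unlinked protease, 25 nM, pH 8.0 Tris buffer; compounds up to 114 microM, 15-min preincubation.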
# [2] = system: Zika virus NS2B-NS3 protease (linked construct); experiment: Primary screen NINDS Rhodamine qHTS for Zika virus inhibitors (AID 1347160); further: nearly all actives have a fitted effect of over 55% in size
# Summary of the method: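 Rhodamine110-peptide cleavage (1.5 µM substrate) by 25 nM linked NS2B-NS3 enzyme at pH 8.0 (Tris, Tween 20), after 15 min RT preincubation with compounds; 15-min fluorescence change normalized to controls and Hill-fitted.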
Compound,"activity change, negative = inhibition [1]",outcome [2],Potency [1],Potency [2]
C[C@@H]1O[C@@H](O[C@H]2[C@H](OC(=O)[C@]34CCC(C)(C)C[C@H]3C3=CCC5[C@@]6(C)CC[C@H](O[C@@H]7O[C@H](C(=O)O)[C@@H](O)[C@H](O)[C@H]7O[C@@H]7O[C@H](CO)[C@H](O)[C@H](O)[C@H]7O)[C@@](C)(C=O)C6CC[C@@]5(C)[C@]3(C)C[C@H]4O)O[C@H](C)[C@H](O[C@@H]3O[C@H](C)[C@H](O)[C@H](O)[C@H]3O)[C@@H]2O)[C@H](O)[C@H](O)[C@H]1O[C@@H]1OC[C@@H](O)[C@H](O[C@@H]2O[C@H](CO)[C@@H](O)[C@H](O)[C@H]2O)[C@H]1O (stereo partly specified),4.39% [at 19.1 µM],inactive [at 10.7 µM],–,–
COC(=O)c1ccnc(-c2cc(C(=O)NCCc3ccccc3)ccn2)c1,–,–,inactive,inactive
C[C@H](O)[C@H](O)/C=C/c1cccc(O)c1CO,–,–,inactive,inactive
CCc1cnn2c(NCc3ccc[n+]([O-])c3)cc(N3CCCCC3CCO)nc12 (stereo unspecified),–,–,inactive,inactive
NC(=O)c1cccc(-c2cc(OC(=O)NC3CCCCC3)ccc2O)c1,–,–,inactive,inactive
C[C@H]1C(=O)N2c3ccccc3[C@@]3(O)C[C@@H]4C(=O)N[C@](C)(c5nc6ccccc6c(=O)n54)N1[C@@H]23,–,–,inactive,inactive
OC[C@H]1O[C@@H](OCCc2ccccc2)[C@H](O[C@@H]2OC[C@](O)(CO)[C@H]2O)[C@@H](O)[C@@H]1O,–,–,inactive,inactive
CC1(C=O)CC[C@]2(C(=O)O[C@@H]3O[C@H](CO)[C@@H](O)[C@H](O)[C@H]3O)CC[C@]3(C)C(=CCC4[C@@]5(C)C[C@H](O)[C@H](O[C@@H]6OC[C@@H](O)[C@H](O)[C@H]6O)[C@@](C)(CO)C5CC[C@]43C)C2C1 (stereo partly specified),–,–,inactive,inactive
